# A selection: hits, their analogues and other compounds. The true share with any hit is near 3.2%.
# USP2a inh: USP2a (human) protease inhibition. Potency, µM (doses to about 38.3 µM), actives largely listed as inhibitors. AID 463254. O75604. USP2 core, Ub-CHOP2 coupled fluorogenic reporter, 485/531. hit rate 0.01% among 330,000
#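 Deubiquitinase activity read as fluorescence (485/531 nm) after Ub-CHOP2 cleavage activates the enterokinase reporter on its substrate; USP2 core 10nM, Ub-CHOP2 and substrate 25nM each, 30min compound preincubation then 60min RT; data normalized to NEM, curves fitted.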
# GALK inhibitor: inhibitors of human galactokinase | P51570 | Potency, µM (top dose mostly 57.5 µM), usual class: inhibitors | Purified GALK, Kinase-Glo residual ATP luminescence | hit rate 0.007% among 270,000
#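 Human GALK (5 nM) with 35 uM ATP and 100 uM galactose in 20 mM HEPES pH 8.0, 5 mM MgCl2, 60 mM NaCl, 1 mM DTT, 0.01% BSA. After 1 h at room temperature, leftover ATP was read by Kinase-Glo Plus luminescence.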
# Coupling enz: inhibits coupling enzyme system, counter-screen for aldolase hits; coupling enzyme system counterscreen, AmpLite Red fluorescence; AID 2472; hit rate 0.67% among 290,000; activity change, negative = inhibition, % at 58.2 µM, hits read low; in the data active means activity change below about -30%
#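 Final compound at 57.5 uM, incubated 10 min at RT with coupling enzyme reagent (glyceraldehyde-3-phosphate), then 20 min with substrate and AmpLite Red detection. Fluorescence read at 525/598 nm; tests interference with the coupling assay, not aldolase inhibition.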
# USP1-UAF1 inh: blocks the human USP1/UAF1 deubiquitinase complex. O94782. recombinant USP1/UAF1, Ub-Rhodamine cleavage fluorescence. Potency, µM (top dose mostly 57.1 µM), most hits filed as inhibitors. hit rate 0.23% among 390,000; further: nearly all actives have a fitted effect of over 60% in size
# Target sequence (O94782 whole entry, looked up): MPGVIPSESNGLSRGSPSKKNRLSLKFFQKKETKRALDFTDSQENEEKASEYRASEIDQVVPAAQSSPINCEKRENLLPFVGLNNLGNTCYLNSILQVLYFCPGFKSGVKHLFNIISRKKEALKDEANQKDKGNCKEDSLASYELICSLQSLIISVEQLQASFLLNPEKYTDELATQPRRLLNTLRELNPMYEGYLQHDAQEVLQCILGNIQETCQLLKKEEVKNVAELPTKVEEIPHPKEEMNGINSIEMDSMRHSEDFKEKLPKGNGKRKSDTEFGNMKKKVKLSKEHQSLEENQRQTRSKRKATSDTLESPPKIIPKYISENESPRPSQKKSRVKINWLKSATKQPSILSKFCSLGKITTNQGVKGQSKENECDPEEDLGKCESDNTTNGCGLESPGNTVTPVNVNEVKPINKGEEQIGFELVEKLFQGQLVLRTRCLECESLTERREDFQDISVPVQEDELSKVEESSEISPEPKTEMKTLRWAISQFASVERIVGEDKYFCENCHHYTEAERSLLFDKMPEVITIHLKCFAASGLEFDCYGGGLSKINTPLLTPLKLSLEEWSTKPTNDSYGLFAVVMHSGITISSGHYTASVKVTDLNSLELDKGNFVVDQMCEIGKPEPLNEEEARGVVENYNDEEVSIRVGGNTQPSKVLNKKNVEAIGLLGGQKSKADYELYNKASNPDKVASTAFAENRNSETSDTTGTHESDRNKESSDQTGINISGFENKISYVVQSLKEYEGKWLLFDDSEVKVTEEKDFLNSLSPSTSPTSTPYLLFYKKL
#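 Step one: compound is pinned into 1nM USP1/UAF1 in HEPES pH 7.8 buffer with TCEP. Step two: 15 min room-temperature incubation. Step three: Ub-Rho (150nM final) starts cleavage, tracked by fluorescence over six one-minute reads.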
# VDR inhibitor: vitamin D3 receptor (human) inhibition; P11473; VDR-SRC2-3 peptide fluorescence polarization, 2 h; Potency, µM, usual class: inhibitors; hit rate 0.93% among 400,000; AID 504847
#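 Signal is fluorescence polarization, reporting how far test compounds block the interaction of VDR with the SRC2-3 coregulator peptide after a 2 h room-temperature incubation.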
# PLK1 PBD block: PLK1 (human) polo-box domain binding inhibition | Potency, µM, hits mostly inhibitors | hit rate 2.8% among 360,000 | AID 720504 | P53350 | Plk1 PBD binding of FITC phosphopeptide, fluorescence polarization; further: series mostly up to about 57 µM; nearly all actives have a fitted effect of over 65% in size
# Numbers stand for hits; - = inactive; ? = inconclusive; . = not tested or not shown; [ ] = dose if it differs, or a comment. Unless noted, the call rests on the fitted dose curve; in most records, active means well fitted curve in the direction sought with a large enough effect; inconclusive means small, poorly fitted or top-dose-only effect, or another doubt; inactive means no such curve, though single readings can be large; an effect the other way counts as inactive or inconclusive.
SMILES,USP2a inh,GALK inhibitor,Coupling enz,USP1-UAF1 inh,VDR inhibitor,PLK1 PBD block
O=C(O)c1cc(S(=O)(=O)O)cc(Nc2c3ccccc3nc3ccccc23)c1O,-,-,-,-,-,-
COc1ccc(N=N/C(=C\O)C(=O)c2ccco2)cc1,-,-,-,-,-,27µM
Cc1ccnc(NC(=S)NC(=O)c2cncc(Br)c2)c1,-,-,-,-,-,-
CCOc1ccc(S(=O)(=O)N(CC)CC)cc1NS(=O)(=O)c1ccc(F)c(F)c1F,-,-,-,-,70.8µM,9.47µM
COC(=O)c1ccc(N2NC(=O)/C(=C/c3cc(OC)c(O)c(OC)c3)C2=O)cc1,-,-,-,?,?,-
NS(=O)(=O)c1cccc(NC(=O)CCC(=O)c2cccs2)c1,-,-,-,-,-,-
Cc1no[n+]([O-])c1COc1ccc(/C=C2\NC(=S)NC2=O)cc1,-,-,-,-,-,-
CNC(=O)c1c(NC(=O)c2ccco2)sc2c1CCC2,-,-,.,-,-,-
Nc1ccc2nc[nH]c2c1,-,-,-41,?,-,?
CCOC(=O)c1ccccc1NC(=O)CN(c1ccccc1)S(=O)(=O)c1ccc(OCC)cc1,.,.,.,-,-,.
Cc1ccc(/C([O-])=C(/C(=S)Nc2ccc(SC(F)F)cc2)[n+]2ccccc2)cc1[N+](=O)[O-],-,-,-31,-,?,-
COC(=O)CCC(=O)OC1(C)C(=O)C=C2C=C(C3CC3)N(c3ccccc3)C=C2C1=O (stereo unspecified),-,-,-41,?,-,?
COc1ccc(CNC(=S)Nc2ccccc2C)cc1,-,-,-,-,-,16.8µM
Cc1[nH]c(=O)c(C#N)c(C)c1Cl,-,-,-,-,-,-
CC(=O)c1ccc(N2CCN(C(=O)c3ccco3)CC2)c(F)c1,-,-,-,-,-,18.9µM
COc1ccc(N(C(=O)c2ccn[nH]2)C(C(=O)NC2CCCC2)c2ccc(F)cc2)cc1 (stereo unspecified),-,-,-,-,-,-
O=C(Cc1ccc(S(=O)(=O)N2CCOCC2)s1)NCC1CCCCC1,-,-,-,-,-,-
O=C(COc1ccc2ccccc2c1)N/N=C/c1ccccn1,-,-,-,-,-,19µM
CN1CCN(C2CN(Cc3cn(Cc4ccc(Cl)cc4)nn3)S(=O)(=O)C2)CC1 (stereo unspecified),.,.,.,.,.,-
CC(=O)NN1C(=O)/C(=C\c2ccccc2)SC1=S,-,-,.,-,-,-
NS(=O)(=O)c1ccc(Nc2ccc([N+](=O)[O-])c3nonc23)cc1,-,-,-32.8,?,-,-
O=C(O)c1ccc(-c2ccc(/C=N/Nc3ccc([N+](=O)[O-])cc3)o2)cc1,-,.,-,12.6µM,-,-
CCOc1ccc(S(=O)(=O)Nc2cc(SCC(=O)O)c(O)c3ccccc23)cc1,-,-,-62,25µM,18µM,1.7µM
COc1ccc(NC(=S)NC(NC(=O)c2ccccc2Cl)C(Cl)(Cl)Cl)c([N+](=O)[O-])c1 (stereo unspecified),-,-,-,-,-,-
O=C1C2C3C=CC(C3)C2C(=O)N1CCN1CCN(Cc2ccc([N+](=O)[O-])cc2)CC1 (stereo unspecified),-,-,-,-,?,21µM
SMILES,USP2a inh,GALK inhibitor,Coupling enz,USP1-UAF1 inh,VDR inhibitor,PLK1 PBD block
CC1(C(=O)Nc2ccc(F)c(Cl)c2)Cc2c(-c3cccc(C(N)=O)c3)ccnc2O1 (stereo unspecified),.,.,.,.,.,-
CCC(=O)N(CCc1ccccc1)Cc1cc2cccc(C)c2[nH]c1=O,-,-,-,-,-,-
Fc1ccc(-c2nn3c(C4COc5ccccc5O4)nnc3s2)cc1 (stereo unspecified),-,-,-,-,?,21µM
O=c1c(C(c2ccc(F)cc2)c2c(O)nc3n(c2=O)CCS3)c(O)nc2n1CCS2,-,-,-,?,?,19µM
Clc1ccc(OCCCCSc2ncccn2)cc1,-,-,-,-,-,29.9µM
COc1ccc(/C(=C/Nc2cccc(Br)c2)C(C)=O)cc1OC,-,-,-,-,-,27µM
c1cn(-c2ncnc3ccc(-c4ccoc4)cc23)cn1,.,.,-,.,31.6µM,.
O=C(NC(=S)NNC(=O)c1ccco1)c1ccccc1,-,-,.,-,-,-
CC(C)C(=O)NNC(=O)CSc1nnc(-c2ccccc2)c(-c2ccccc2)n1,-,-,-,-,-,-
CSc1ccc2c(c1)[C@H](N1CCN(C)CC1)Cc1ccccc1S2,.,.,-,.,?,.
O=C(Nc1nc(-c2ccccn2)cs1)C1CC(=O)N(c2ccc3c(c2)OCCO3)C1 (stereo unspecified),-,-,-,-,-,-
CCOC(=O)C1=C(c2ccccc2)N=c2s/c(=C\c3ccc(O)cc3)c(=O)n2C1c1cccs1 (stereo unspecified),-,-,-,28µM,-,-
O=C(O)c1ccc(N/N=C/c2ccc(-c3cccc(Cl)c3)o2)cc1,-,.,-,-,-,?
Oc1ccc(NCc2cccc(OCc3ccc(F)cc3)c2)cc1,-,-,-45,?,?,-
Cc1cccc(N2CCN(C(=S)c3ccc([N+](=O)[O-])cc3)CC2)c1,-,-,-,-,?,4.7µM
CCN(CC)c1ccc(NC(=O)c2ccccc2F)cc1S(=O)(=O)Nc1ccccc1OC,-,-,-,-,?,11µM
C=CCSc1nnc2n(CCc3ccccc3)c(=O)c3c4c(sc3n12)COC(C)(C)C4,-,-,-,-,-,-
CC(=O)Oc1c(C)cc(O)c2ccccc12,-,-,-32.2,.,.,.
CN(C)C(=O)c1ccc(-c2nccc(Nc3ccc(F)cc3)n2)cc1,.,.,-,.,50µM,.
Cc1sc2c(c1C)C(=O)NC(c1cccc(O)c1)N2 (stereo unspecified),-,-,-,.,.,.
COc1cc(/C=C2\SC(=O)N(CC(=O)Nc3cccc(C)c3)C2=O)cc([N+](=O)[O-])c1O,-,-,-,-,70.8µM,9.47µM
CC(=NCCc1ccccc1)C1=C(O)CSC1=O,-,-,-,-,?,12µM
Cc1cc(C(=O)OCC(=O)Nc2sc3c(c2C#N)CCC(C)C3)c2ccccc2n1 (stereo unspecified),-,-,-,-,-,?
COc1cc(/C=C2/C(=O)N(c3cccc(Br)c3)N=C2C)cc(OC)c1O,-,.,-,-,?,?
Cc1ccccc1-c1cc(-c2ccccc2O)n[nH]1,-,-,-,-,-,3.36µM
Cc1cccc(NC(=O)CSc2nc3sc(C)cc3c(=O)n2C)c1,.,.,.,-,-,27µM
FC(F)(F)c1ccc2c(c1)N1CCCC1CN2 (stereo unspecified),-,-,-,-,-,27µM
COc1ccc(OC[C@@H](O)CNC(=O)c2cccc3c2C(=O)c2ccc(Cl)cc2S3(=O)=O)cc1,-,.,.,-,-,-
CSc1nc(=S)c2[nH]c(=S)[nH]c2[nH]1,-,-,-,-,?,2.7µM
